In PubChem BioAssay (EPA / NIEHS):
Active and inactive are the calls of the source. How the source made its calls: active means hit-call score of the fitted dose curve at least 0.9, where 1 is the maximum; inactive means score below 0.9.

Assays:
[1] = ATG_CRE_CIS: Attagene CIS-FACTORIAL HepG2 Assay for human cAMP Responsive Element (CRE) binding protein 3 (AID 2282926); conditions: HepG2 CRE cis-reporter, Attagene multiplexed mRNA; actives raise or lower the signal
Procedure, shortened: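 Multiplexed transcription-unit reporters transfected into HepG2; 24 h dosing; RT-PCR/capillary electrophoresis fluorescence read-out; bidirectional fit vs DMSO.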

[2] = molecular target: CCAAT/enhancer-binding protein beta (Homo sapiens) (UniProt P17676); test: ATG_C_EBP_CIS: Attagene CIS-FACTORIAL HepG2 Assay for human CCAAT/Enhancer Binding Protein (C/EBP) beta (AID 2282927); conditions: HepG2 Attagene cis-factorial transcription factor reporter; actives raise or lower the signal
Procedure, shortened: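 Endogenous transcription factor activity in human liver HepG2 cells is inferred from induction of a CEBPB-linked reporter mRNA. Exposure lasts 24 h; activity is fitted in both directions relative to DMSO.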

[3] = ATG_CMV_CIS: Attagene CIS-FACTORIAL HepG2 Assay for human CMV (Internal Marker) (AID 2282928); conditions: HepG2 CMV promoter reporter, transcription factor profiling; actives raise or lower the signal;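 further: endpoint acts as a background internal control marker rather than a target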
Procedure, shortened: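 Endogenous transcription factor activity read in HepG2 via transfected cis-promoter reporter units. After 24 h dosing, reporter mRNA measured by RT-PCR/capillary electrophoresis; gain or loss of signal fit relative to DMSO.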

[4] = ATG_DR4_LXR_CIS: Attagene CIS-FACTORIAL HepG2 Assay for human Liver X Receptor (LXR), DR4 submotif (AID 2282929); conditions: HepG2 Attagene DR4 cis-reporter, mRNA transcription; actives raise or lower the signal
Procedure, shortened: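 DR4 cis-reporter in HepG2, 24 h exposure. Detection: RT-PCR, 6-FAM labelling, CE fragment analysis. Endpoint fitted bidirectionally, DMSO = baseline.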

[5] = molecular target: Aryl hydrocarbon receptor (Homo sapiens) (UniProt P35869); test: ATG_Ahr_CIS: Attagene CIS-FACTORIAL HepG2 Assay for human Aryl Hydrocarbon Receptor (Ahr) (AID 2282930); conditions: HepG2 AhR cis-factorial reporter transcription; actives raise or lower the signal
Procedure, shortened: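 Transient MRTU transfection of HepG2 → 24 h compound exposure → total RNA, oligo(dT) RT → PCR, 6-FAM extension, HpaI cut → CE fluorescence. DMSO = baseline; bidirectional curve fit.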

[6] = ATG_AP_1_CIS: Attagene CIS-FACTORIAL HepG2 Assay for human Activator Protein 1 (AP-1) (AID 2282931); conditions: HepG2 Attagene cis-factorial AP-1 reporter mRNA; actives raise or lower the signal
Procedure, shortened: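 Cis-regulated reporter units transiently expressed in HepG2 report endogenous transcription-factor activity. Signal: reporter mRNA at 24 h, via RT-PCR and fluorescent capillary electrophoresis. Endpoint derived by bidirectional fitting, DMSO as negative control.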

[7] = ATG_AP_2_CIS: Attagene CIS-FACTORIAL HepG2 Assay for human Activator Protein 2 (AP-2) (AID 2282932); conditions: HepG2 AP-2 cis-reporter, Attagene transcription factor profiling; actives raise or lower the signal
Procedure, shortened: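 HepG2, transient MRTU transfection, cis-regulated reporters; 24 h compound exposure; RNA isolated, RT-PCR, 6-FAM labelling, HpaI digest, CE fluorescence. DMSO = negative control/baseline, bidirectional fit.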

[8] = ATG_BRE_CIS: Attagene CIS-FACTORIAL HepG2 Assay for human Bone Morphogenetic Protein (BMP) Response Element (BRE) (AID 2282933); conditions: HepG2 BMP response element reporter, Attagene transcription factor profiling; actives raise or lower the signal
Procedure, shortened: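 A HepG2 multiplex reporter system measured inducible reporter mRNA 24 h post-dosing. Detection: RT-PCR, 6-FAM primer extension, HpaI digestion, capillary electrophoresis. Activity fitted bidirectionally relative to DMSO.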

[9] = molecular target: Transcription factor E2F1 (Homo sapiens) (UniProt Q01094); test: ATG_E2F_CIS: Attagene CIS-FACTORIAL HepG2 Assay for human E2F Transcription Factor 1 (AID 2282935); conditions: HepG2 Attagene cis-reporter, E2F reporter RNA transcripts; actives raise or lower the signal
Procedure, shortened: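 Cis-element reporter mRNA induction in transiently transfected HepG2, 24 h exposure. Activity fitted in both directions relative to DMSO negative control.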

[10] = ATG_M_61_CIS: Attagene CIS-FACTORIAL HepG2 Assay for M61 Transcription Factor (Internal Marker) (AID 2282937); conditions: HepG2 Attagene CIS-FACTORIAL M61 internal marker reporter; actives raise or lower the signal
Procedure, shortened: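 Background-control endpoint: HepG2 cells with cis-regulated reporter constructs, 24 h exposure, reporter mRNA detected via fluorescent primer extension and capillary electrophoresis; values from bidirectional fitting with DMSO baseline.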

[11] = ATG_EGR_CIS: Attagene CIS-FACTORIAL HepG2 Assay for human Early Growth Response 1 (EGR1) (AID 2282938); conditions: HepG2 Attagene CIS-FACTORIAL EGR reporter mRNA; actives raise or lower the signal
Procedure, shortened: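 Endpoint derived by bidirectional fitting versus DMSO vehicle. Method: cis-promoter reporter units transfected into HepG2, 24 h dosing, RNA isolation, RT-PCR with 6-FAM primer extension and HpaI digestion, then capillary electrophoresis fluorescence detection.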

[12] = ATG_M_19_CIS: Attagene CIS-FACTORIAL HepG2 Assay for M19 Transcription Factor (Internal Marker) (AID 2282939); conditions: HepG2 Attagene CIS-FACTORIAL M19 internal marker reporter; actives raise or lower the signal
Procedure, shortened: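 Chemical-treated HepG2 (24 h) with MRTU constructs; reporter transcripts detected by fluorescent RT-PCR fragment analysis on capillary electrophoresis. Internal background marker, DMSO as baseline.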

[13] = ATG_Ets_CIS: Attagene CIS-FACTORIAL HepG2 Assay for human Erythroblast Transformation Specific (ETS) (AID 2282941); conditions: HepG2 ETS cis-reporter transcription, actives raise or lower the signal
Procedure, shortened: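 Steps: transfect HepG2 with multiple reporter units; treat compound 24 h; isolate RNA, DNase-treat, reverse-transcribe; PCR-amplify, label with 6-FAM, digest with HpaI; separate by capillary electrophoresis. Activity fitted both directions versus DMSO.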

[14] = molecular target: Hepatocyte nuclear factor 3-beta (Homo sapiens) (UniProt Q9Y261); test: ATG_FoxA2_CIS: Attagene CIS-FACTORIAL HepG2 Assay for human Forkhead box A2 (FOXA2) (AID 2282942); conditions: HepG2 cis-reporter transcription factor activity, 24 h; actives raise or lower the signal
Procedure, shortened: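 Measured: reporter mRNA induction or loss in HepG2 transiently carrying multiple cis-regulated reporter units, 24 h after dosing. Quantified by RT-PCR plus capillary electrophoresis, normalised to DMSO.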

[15] = ATG_FoxO_CIS: Attagene CIS-FACTORIAL HepG2 Assay for human Forkhead box O (FoxO) (AID 2282943); conditions: HepG2 Attagene cis-reporter, FoxO element, mRNA; actives raise or lower the signal
Procedure, shortened: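 HepG2, transient MRTU transfection (cis element, endogenous TFs). Dose 24 h. TriZol RNA → oligo(dT) RT → PCR → 6-FAM primer extension → HpaI cut → CE. Gain/loss vs DMSO.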

[16] = ATG_GLI_CIS: Attagene CIS-FACTORIAL HepG2 Assay for human Zinc Finger Protein GLI1 (AID 2282945); conditions: HepG2, Attagene cis-factorial reporter mRNA, GLI element; actives raise or lower the signal
Procedure, shortened: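 Bidirectional curve fits relative to DMSO, using reporter mRNA levels from RT-PCR plus capillary electrophoresis. Cells were HepG2 transiently carrying cis-regulated reporter constructs, harvested 24 h after dosing.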

[17] = ATG_ERE_CIS: Attagene CIS-FACTORIAL HepG2 Assay for Estrogen Response Element (ERE) (AID 2282940); conditions: HepG2 ERE cis-reporter, Attagene RNA transcript; actives raise or lower the signal
Procedure, shortened: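 Human liver cells (HepG2) bearing transiently transfected, promoter-regulated reporter units were exposed 24 h. Reporter mRNA induction was detected by capillary electrophoresis of labelled RT-PCR products and fitted bidirectionally to DMSO.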

[18] = ATG_GATA_CIS: Attagene CIS-FACTORIAL HepG2 Assay for human GATA Binding Protein (AID 2282944); conditions: HepG2 GATA cis-element reporter, Attagene multiplex mRNA; actives raise or lower the signal
Procedure, shortened: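 Transfected cis-reporter HepG2 cells were treated with chemicals for 24 hours. Total RNA was then converted to cDNA, amplified with reporter-specific primers and analysed by fluorescent capillary electrophoresis, using DMSO-treated wells as baseline.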

[19] = ATG_E_Box_CIS: Attagene CIS-FACTORIAL HepG2 Assay for human Enhancer Box (E-box) (AID 2282936); conditions: HepG2 E-box cis-reporter transcription, actives raise or lower the signal
Procedure, shortened: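 Cells: HepG2 (human liver), transient MRTU transfection. Exposure 24 h. RNA → oligo(dT) RT → PCR → 6-FAM label → HpaI → CE. Activity fitted both directions relative to DMSO.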

[20] = molecular target: Retinoic acid receptor alpha (Homo sapiens) (UniProt P10276); test: ATG_DR5_RAR_CIS: Attagene CIS-FACTORIAL HepG2 Assay for human Retinoic Acid Receptor Alpha (RARE), DR5 submotif (AID 2282934); conditions: HepG2 Attagene cis-factorial RARE DR5 reporter, mRNA; actives raise or lower the signal
Procedure, shortened: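 Transient MRTU transfection of HepG2; 24 h compound treatment; TriZol RNA, oligo(dT) RT, PCR, FAM labelling, capillary electrophoresis. Bidirectional fit vs DMSO. Endogenous TF activity at DR5 RARE.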

Measured: AC50

Sequence of Aryl hydrocarbon receptor (Homo sapiens) (P35869 whole entry, looked up): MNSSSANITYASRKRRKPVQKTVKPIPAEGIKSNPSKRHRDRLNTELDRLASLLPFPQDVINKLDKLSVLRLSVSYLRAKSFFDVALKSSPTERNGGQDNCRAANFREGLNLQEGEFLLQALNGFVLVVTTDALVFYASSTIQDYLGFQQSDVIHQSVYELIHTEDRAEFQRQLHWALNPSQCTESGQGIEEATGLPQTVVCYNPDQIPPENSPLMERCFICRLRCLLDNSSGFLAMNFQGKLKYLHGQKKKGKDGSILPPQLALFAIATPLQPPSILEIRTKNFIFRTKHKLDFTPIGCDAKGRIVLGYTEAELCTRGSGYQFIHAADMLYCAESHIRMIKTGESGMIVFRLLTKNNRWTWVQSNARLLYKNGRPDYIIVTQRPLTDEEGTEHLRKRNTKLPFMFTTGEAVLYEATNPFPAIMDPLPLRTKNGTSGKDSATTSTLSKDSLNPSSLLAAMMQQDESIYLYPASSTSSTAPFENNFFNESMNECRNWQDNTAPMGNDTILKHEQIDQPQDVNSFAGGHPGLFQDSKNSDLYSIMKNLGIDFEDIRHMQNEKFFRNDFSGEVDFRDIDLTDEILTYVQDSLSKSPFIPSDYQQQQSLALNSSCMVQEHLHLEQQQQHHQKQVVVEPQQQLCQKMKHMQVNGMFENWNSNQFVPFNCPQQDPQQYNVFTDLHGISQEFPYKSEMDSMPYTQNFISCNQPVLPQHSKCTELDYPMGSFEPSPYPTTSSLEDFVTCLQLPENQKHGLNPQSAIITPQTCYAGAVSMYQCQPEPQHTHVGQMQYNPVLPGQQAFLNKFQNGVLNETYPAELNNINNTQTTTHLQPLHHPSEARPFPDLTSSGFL
Sequence of Hepatocyte nuclear factor 3-beta (Homo sapiens) (Q9Y261 whole entry, looked up): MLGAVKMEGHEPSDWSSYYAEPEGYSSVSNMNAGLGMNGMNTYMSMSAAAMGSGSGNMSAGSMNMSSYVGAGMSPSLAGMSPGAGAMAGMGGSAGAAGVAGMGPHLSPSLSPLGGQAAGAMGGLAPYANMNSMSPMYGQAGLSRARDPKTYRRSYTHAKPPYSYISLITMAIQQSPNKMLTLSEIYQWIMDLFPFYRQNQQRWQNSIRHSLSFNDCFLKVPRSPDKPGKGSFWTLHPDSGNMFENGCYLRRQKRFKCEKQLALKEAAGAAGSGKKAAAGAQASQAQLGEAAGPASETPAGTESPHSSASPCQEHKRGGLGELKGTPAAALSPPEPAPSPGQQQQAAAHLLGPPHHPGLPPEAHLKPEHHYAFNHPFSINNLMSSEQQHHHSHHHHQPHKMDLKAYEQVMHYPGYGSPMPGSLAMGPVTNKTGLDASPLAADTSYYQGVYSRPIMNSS
Sequence of CCAAT/enhancer-binding protein beta (Homo sapiens) (P17676 whole entry, looked up): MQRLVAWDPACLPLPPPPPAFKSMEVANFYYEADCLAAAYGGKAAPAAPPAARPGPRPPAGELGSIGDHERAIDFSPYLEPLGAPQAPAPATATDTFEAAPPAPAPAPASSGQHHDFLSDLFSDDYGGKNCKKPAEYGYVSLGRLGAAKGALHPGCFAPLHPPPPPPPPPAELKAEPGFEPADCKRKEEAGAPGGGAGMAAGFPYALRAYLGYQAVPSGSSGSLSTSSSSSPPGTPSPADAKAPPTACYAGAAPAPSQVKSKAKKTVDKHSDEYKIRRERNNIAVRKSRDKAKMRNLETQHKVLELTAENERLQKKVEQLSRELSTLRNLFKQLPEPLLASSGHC
Sequence of Transcription factor E2F1 (Homo sapiens) (Q01094 whole entry, looked up): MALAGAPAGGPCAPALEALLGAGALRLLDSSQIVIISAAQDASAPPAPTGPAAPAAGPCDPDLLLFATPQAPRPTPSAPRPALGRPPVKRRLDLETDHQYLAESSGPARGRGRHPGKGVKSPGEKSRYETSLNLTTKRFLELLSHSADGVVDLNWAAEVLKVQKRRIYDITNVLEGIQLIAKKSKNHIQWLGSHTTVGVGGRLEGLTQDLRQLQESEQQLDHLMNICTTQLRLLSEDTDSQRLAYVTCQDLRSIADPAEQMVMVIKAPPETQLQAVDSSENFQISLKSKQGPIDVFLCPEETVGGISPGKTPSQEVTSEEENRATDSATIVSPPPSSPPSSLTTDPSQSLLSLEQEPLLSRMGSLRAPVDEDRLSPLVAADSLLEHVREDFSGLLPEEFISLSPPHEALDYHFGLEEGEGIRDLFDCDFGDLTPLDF
Sequence of Retinoic acid receptor alpha (Homo sapiens) (P10276 whole entry, looked up): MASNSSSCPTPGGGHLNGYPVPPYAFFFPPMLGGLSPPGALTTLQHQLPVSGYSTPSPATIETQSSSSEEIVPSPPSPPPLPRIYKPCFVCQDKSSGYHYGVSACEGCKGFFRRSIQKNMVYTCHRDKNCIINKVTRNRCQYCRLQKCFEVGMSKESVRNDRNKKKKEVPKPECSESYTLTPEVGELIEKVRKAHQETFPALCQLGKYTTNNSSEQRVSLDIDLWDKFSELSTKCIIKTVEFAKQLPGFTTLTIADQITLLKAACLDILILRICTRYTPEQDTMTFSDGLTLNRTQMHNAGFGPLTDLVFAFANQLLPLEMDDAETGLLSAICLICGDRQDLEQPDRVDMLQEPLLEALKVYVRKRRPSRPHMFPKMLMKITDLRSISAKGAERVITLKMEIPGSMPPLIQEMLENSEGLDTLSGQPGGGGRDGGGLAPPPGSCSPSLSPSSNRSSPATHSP

CCCCCC(=O)OCCc1ccccc1
not listed: [17] | [18] | [19] | [20]
inactive: all other assays above

Cc1ccc2sc3cccc(C)c3c2c1
not listed: [12] | [19] | [20]
inactive: all other assays above

Cc1cccc(C)c1C
not listed: [10] | [17] | [20]
inactive: all other assays above

O=C(Nc1ccccc1)c1cc([N+](=O)[O-])ccc1Cl
active: [1] 5.81 µM | [4] 100 µM | [5] 18.4 µM | [6] 100 µM | [11] 25.1 µM
not listed: [8] | [17] | [18] | [20]
inactive: all other assays above

CCCCNC(=O)NS(=O)(=O)c1ccc(C)cc1
not listed: [10] | [12] | [13] | [17] | [20]
inactive: all other assays above

NC(=O)NC1NC(=O)NC1=O (centres undefined)
not listed: [10] | [13] | [17] | [20]
inactive: all other assays above

CCN(CC)c1ccc2c(-c3ccccc3C(=O)O)c3ccc(=[N+](CC)CC)cc-3oc2c1
active: [4] 130 µM | [8] 158 µM | [11] 135 µM
not listed: [19] | [20]
inactive: all other assays above

CC(=O)C(=O)O
not listed: [6] | [12] | [13] | [17]
inactive: all other assays above

C#C[C@]1(O)CC[C@H]2[C@@H]3CCC4=Cc5oncc5C[C@]4(C)[C@H]3CC[C@@]21C
active: [1] 41.2 µM | [4] 14.5 µM | [6] 26.2 µM | [9] 33.4 µM | [19] 53.8 µM | [11] 21.9 µM | [17] 0.83 µM | [13] 26.1 µM | [15] 60.4 µM | [18] 54.6 µM | [16] 60.9 µM
inactive: [2] | [3] | [7] | [8] | [10] | [12] | [14]
